Screen size: about 350,000 compounds; about 1,600 (0.46%) were called active. The sample as a whole holds a higher share of actives than the screen did. Values without a mark were called inactive.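 Rule for the calls: active = activation of at least 50%, plus an integration ratio under a set limit after plate pattern correction; inactive = the rest.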
What follows are molecules tested on CRF-binding protein / CRF receptor 2 complex (human) (assay: activators of CRF-R2 with CRF-BP – cell-based, HEK293, calcium dye fluorescence, uHTS, primary screen (AID 588473;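 note: plate controls were neutral control wells without compound for no effect and CRF at EC100 for full effect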)). Settings: calcium dye fluorescence (FLIPR), at 13.2 µM, stronger effect = higher value, percent of saturating CRF peptide response.

Structure (SMILES) | activation
CCN(C(=O)Cc1nc(N)n[nH]1)C1(C(=O)Nc2ccccc2)CCCCC1 | 1.43%
O=C(O)CSc1nccc2ccccc12 | -1.24%
O=C(N1CCOCC1)N1CCOCC1 | -0.16%
COc1ccc(CN2CCn3ncc(C(=O)Nc4ccc(Cl)cc4Cl)c3C2=O)cc1 | 1.96%
CCOC(=O)/C(C#N)=C/c1ccc(N2CCN(Cc3ccccc3)CC2)cc1 | 100% (active)
COc1cccc(/C=C2\SC(=S)N(CCCC(=O)N3CCOCC3)C2=O)c1 | 2.11%
O=c1oc2ccccc2c(=O)c2ccccc12 | 0%
CC1(C)SC2c3ccccc3C(=O)N2[C@@H]1C(=O)NCc1ccco1 (some centres undefined) | -0.83%
CC1=C(C(=O)OC2CCCCC2)C(c2cccnc2)n2ncnc2N1 (centres undefined) | -0.1%
CC(NC(=O)c1ccc(Cl)cc1)C(=O)N1CCCCC1 (centres undefined) | 0.19%
Cc1cccc(NC(=O)CN2C(=O)CNC2=O)c1 | -0.73%
CC1(C)Cc2c(sc(NC(=O)C(=O)NCC3CCCO3)c2C(=O)O)CO1 (centres undefined) | 1.19%
COc1cc(SC#N)ccc1N=Cc1c(C)[nH]n(-c2ccc(C)cc2)c1=O | -2.61%
Cc1ccc(C(=O)N/N=C/c2sc(=O)n(Cc3cccc(C(=O)O)c3)c2Cl)cc1 | 1.16%
O=C(O)C(c1ccccc1)N1C(=O)/C(=C\c2ccc(-c3cccc(Cl)c3)o2)SC1=S (centres undefined) | 53.1% (active)
COC(=O)c1cc(NC(=O)c2nn(C)c(=O)c3ccccc23)cc(C(=O)OC)c1 | -0.23%
Nc1nc(SCC(=O)NCCN2CCOCC2)nc2sc3c(c12)CCC3 | 2.46%
COc1ccc(-c2onc3ccc(C(C)=O)cc23)cc1 | 100% (active)
Cc1cc(C(=O)COC(=O)C2CC2)c(C)n1-c1ccc(F)cc1 | -3.55%
Cc1cccc2c1-c1sc(C(=O)NCCCN3CCc4ccccc4C3)cc1CO2 | 3.21%

Structure (SMILES) | activation
COc1ccc(OCCCn2cccc2/C=C2/C(=N)N3OC(C)=CC3=NC2=O)cc1 | 4.44%
O=C(OCc1cn(-c2ccc(Cl)c(Cl)c2)nn1)c1ccccc1Cl | 5.3%
COc1cccc(CNS(=O)(=O)c2ccc3c(c2)N(C(C)=O)CCS3)c1 | 1.61%
Cc1c(NC(=O)c2coc(=O)c(Br)c2)c(=O)n(-c2ccccc2)n1C | -1.21%
Cc1ccc(C)c(NC(=O)COC(=O)Cn2c(C)csc2=O)c1 | 1.31%
Cc1ccc2oc(=O)ccc2c1 | -1.36%
CCOc1ccc(NCCC(=O)c2ccc3c(c2)OCO3)cc1 | -0.43%
CCc1ccc2oc(-c3ccc(N)cc3)nc2c1 | 0.69%
Cc1cccc(OCC(=O)Nc2ccc(NC(=O)c3ccco3)c(C)c2)c1 | 0.25%
Cc1cc(Nc2ccc(C)c(C)c2)n2ncnc2n1 | -1.97%
Cc1ccc2c(c1)nnc1nnc(SCC(=O)O)n12 | 187% (active)
CCOc1ccccc1C1CC(c2ccccc2)Nc2nc(N)nn21 (centres undefined) | 8.41%
CC(=O)NC(=S)NNC(=O)c1ccc(Br)cc1 | -4.92%
Nc1c(C(=O)c2cccs2)sc2nsc(SCCN3CCCCC3)c12 | 147% (active)
COc1cc(C(=O)NNC(=O)CN2C(=O)NC3(CCCC3)C2=O)cc(OC)c1OC | 0.66%
COc1ccccc1CNC(=O)C1CCCN(S(=O)(=O)c2cccc3cccnc23)C1 (centres undefined) | -0.51%
CC1(C)O[C@H]2CC(=O)OCC23[C@H]2CC[C@@]4(C)[C@H](c5ccoc5)OC(=O)[C@H]5O[C@]54[C@]2(C)C(=O)C[C@@H]13 (some centres undefined) | 1.6%
O=C(Nc1ccc2ccccc2c1)/C(=C\c1ccc2c(c1)OCO2)NC(=O)c1ccco1 | 1.15%
O=C(CCc1ccccc1)NNC(=O)COc1ccc(Cl)cc1 | -0.46%
COc1ccc(N(CC(=O)N2CCCCCC2)S(=O)(=O)c2ccccc2)cc1 | 0.06%

Structure (SMILES) | activation
CCCCn1c(=S)[nH]c2ncccc2c1=O | 2.09%
O=C(COc1ccc(S(=O)(=O)N2CCCC2)cc1[N+](=O)[O-])N1CCCCC1 | -0.47%
CCN(CC)C(=O)C1=C(C)N(Cc2ccc(F)cc2)C(=O)C(CC(=O)NCc2cccc3ccccc23)C1 (centres undefined) | -1.12%
COC(=O)c1ccc(C(=O)OC)c(NC(=S)N2CCN(c3cc(Cl)ccc3C)CC2)c1 | 2.16%
CC(N=Cc1nc(-c2ccccc2)oc1O)c1ccccc1 (centres undefined) | -5.27%
COc1ccc(C(=O)NNC(=S)NC(=O)c2ccccc2)cc1 | 123% (active)
CCOc1ccc(NC(=O)c2ccc(CSc3nnnn3C)cc2)cc1 | 1.79%
C[n+]1ccc(/C=C/c2c[nH]c3ccccc23)cc1 | 61.1% (active)
COc1ccc(CNC(=O)CN2CCC(n3nnc4cc(F)ccc43)CC2)cc1 | 0.03%
CCCCN1C(N)=NC[C@@H]1CC1CCCCC1 | -0.4%
O=C(NC(Nc1nc2ccc([N+](=O)[O-])cc2s1)(C(F)(F)F)C(F)(F)F)c1ccccc1 | 69.9% (active)
CN(C)c1ccc(/C=C2\NC(=S)N(Cc3ccccc3)C2=O)cc1 | 191% (active)
CC(=O)Nc1ccccc1Sc1ccc2c3c(cccc13)C(=O)N(c1ccc(C)cc1)C2=O | 87.7% (active)
Cc1ccc(C(=O)N/C(=C\c2cccs2)C(=O)NCCc2ccccn2)cc1C | -0.29%
Cc1cc(S(=O)(=O)c2cc3ccc(O)c(C)c3oc2=O)ccc1F | 91.1% (active)
CC(C)OC(=O)C(C#N)c1nc2ccccc2nc1N1CCN(Cc2ccccc2)CC1 (centres undefined) | 4.17%
O=C(Nc1cccc(Cl)c1)Nc1ccccc1NS(=O)(=O)c1cccs1 | 38.9%
CC(=O)NC12CC3CC(C1)CC(C(=O)N1CCN(S(=O)(=O)c4cccs4)CC1)(C3)C2 | -0.5%
COc1ccc2c(c1)C(=O)CC(c1ccccc1)O2 (centres undefined) | -2.49%

— PubChem BioAssay AID588473 (Sanford-Burnham Center for Chemical Genomics, 2011)
